Data reported in PubChem BioAssay (EPA / NIEHS).
Calls of active or inactive are those of the source. Rule for the calls: active = hit-call score of the fitted dose curve at least 0.9, where 1 is the maximum; inactive = score below 0.9.

Read-out: Fatty Acid-Binding Protein 1 (FABP1), FABP1 (gene 2168)
Assay: LTEA_HepaRG_FABP1: Life Technologies and Expression Analysis (LTEA) Assay for Fatty Acid-Binding Protein 1 (FABP1) using HepaRG (AID 2283494)
Details: mRNA level, 48 h; actives raise or lower the signal
Method: LTEA_HepaRG is a cell based, multiplexed-readout assay that uses HepaRG, a human liver cell line, with measurements taken at 48 hours after chemical dosing on a 96-well plate.LTEA_HepaRG_FABP1 is one of 102 assay component(s) measured in the LTEA HepaRG cell culture assay. It is a marker of Steatosis.Data from the assay component LTEA_HepaRG_FABP1 was analyzed into 1 endpoint. This assay endpoint, LTEA_HepaRG_FABP1, was analyzed with bidirectional fitting relative to DMSO as the negative control and baseline of activity. Using a type of inducible reporter, measures of mRNA induction for gain or loss-of-signal activity can be used to understand regulation of transcription factor activity. To generalize the intended target to other relatable targets, this assay endpoint is annotated to the transporter intended target family, where the subfamily is fatty acid carrier protein.
A total of 1060 chemcials from the ToxCast library were tested in eight-point concentration-response experiments. Cell culture and cytotoxicity assays were conducted at Thermo Fisher Scientific's Custom Services facility (Madison, WI). A single lot of human HepaRG cells (Thermo Fisher Scientific, Frederick, MD) was used for the cell culture experiments. 96-well format collagen type I coated plates of human HepaRG cells were prepared using established methods. Briefly, cryopreserved HepaRG cells were thawed, plated at a density of approximately 100,000 cells/well in HepaRG Thaw, Plate, and General Purpose media (HPRG770, Thermo Fisher Scientific), and incubated for 48 hours. 0.5% DMSO was selected as vehicle control to balance the requisite need of DMSO in HepaRG cultures to maintain differentiation (for example, baseline metabolism, proportions of hepatocytes vs. cholangiocytes), while enabling further hepatic receptor pathway activation (for example, PXR and CAR) in response to chemical exposure. 48 hours after plating, the culture medium was replaced with HepaRG Serum-Free Incudtion Media. Cells were exposed to each test chemical in duplicate and maintained in CO2 incubators for another 48 hours. Chemical plates were thawed to room temperature and 200x concentrations of treatment groups were prepared. 8-point conentration-reponse curves were made with the highest exposure at 100 uM, followed by half-log dilutions, all in 0.5% DMSO. Each test plate contained variouse controls, induction positive controls (1mM phenobarbital), cytotoxicity positive controls ([…] aflatoxin B1), vehicle controls (0.5% DMSO), and total lysis controls (0.5% DMSO). Cell morphology images were taken using an Essen IncuCyte FLR automated microscope, with six 96-well plates imaged in about 24 minutes. Images were captured and exported and JPEG files. Spent culture media was transfered to black-well plates for the LDH assay, and remaining media was sorted at -80 C for later use. Cells were treated with RLT buffer and frozen until shipped for gene expression analysis. Total RNA was isolated from the cell suspension in 75 uL of Buffer RLT (Qiagen, Germantown, MD 20874) by Quintiles/Expression Analysis (Durham, NC) using a custom isolation procedure. Total RNA from each plate well was transferred to a preamplification plate. Fluidigm's 96.96 Dynamic ArrayTM (Fluidigm, Amsterdam, the Netherlands) technology was used for gene expression analyses by quantitative reverse transcription polymerase chain reaction (qRT-PCR, performed by Quintiles/Expression Analysis, Durham, NC)89. Standard TaqManTM Assays (Applied Biosystems/ThermoFisher Scientific, Foster City, CA) were used to assess the expression of 93 genes selected based on their selectivity and sensitivity to important hepatic receptors known to be modulated by environmental chemicals; importance in human hepatocyte functionality; and hepatotoxicity. […]

Row | SMILES | AC50 | outcome
1 | CCN(CC)CCNc1ccc(CNC=O)c2sc3ccc(OC)cc3c(=O)c12 | 21.5 µM (active) | 
2 | Cc1cc(CCN2CCN(c3nsc4ccccc34)CC2)cc2c1NC(=O)CC2(C)C | 69.7 µM (active) | 
3 | CCC(C)(C)C1CCC(O)CC1 (stereo not given) |  | inactive
4 | OC1CCCCC1 |  | inactive
5 | Cc1oc(-c2ccccc2)nc1CCOc1ccc(C[C@H](Nc2ccccc2C(=O)c2ccccc2)C(=O)O)cc1 | 23.1 µM (active) | 
6 | CCCCOCCO |  | inactive
7 | c1ccc2cc3c(ccc4ccccc43)cc2c1 | 21.7 µM (active) | 
8 | CCCCCCCCCCCCN1CCCC1=O |  | inactive
9 | c1ccc2c(c1)ccc1ccccc12 |  | inactive
10 | N#C[C@@H]1CC(F)(F)CN1C(=O)CNC1CC2CCC(C1)N2c1ncccn1 (stereo not given in full) |  | inactive
11 | Oc1cc2ccccc2c2ccccc12 |  | inactive
12 | O=[N+]([O-])c1ccc(O)cc1 |  | inactive
13 | CCCOc1sc(C(=O)N2CCC(c3cc(CN)ccc3F)CC2)c(C)c1Br |  | inactive
14 | CN1CCN(c2ccccc2/C=C2\SCCN(c3ccc(Cl)c(Cl)c3)C2=O)CC1 | 50 µM (active) | 
15 | CCCCCCCCOC(=O)CCCCCCCCC(=O)OCCCCCCCC |  | inactive
16 | CC(C)(C)c1ccc(O)c(C(C)(C)C)c1 |  | inactive
17 | CCc1ccc(CCOc2ccc(CC3SC(=O)NC3=O)cc2)nc1 (stereo not given) | 88.3 µM (active) | 
18 | OCCC(F)(F)C(F)(F)C(F)(F)C(F)(F)C(F)(F)C(F)(F)F |  | inactive
19 | CCC(=C(c1ccc(O)cc1)c1ccc(OCCN(C)C)cc1)c1ccccc1 |  | inactive
20 | CCCCC(CC)COC(=O)CCCCC(=O)OCc1ccccc1 (stereo not given) |  | inactive

Row | SMILES | AC50 | outcome
21 | CC#C[C@]1(O)CC[C@H]2[C@@H]3CCC4=CC(=O)CCC4=C3[C@@H](c3ccc(N(C)C)cc3)C[C@@]21C | 35.1 µM (active) | 
22 | CC1=C(/C=C/C(C)=C/C=C/C(C)=C/C(=O)O)C(C)(C)CCC1 | 13.6 µM (active) | 
23 | O=C(O)Cc1cc(I)c(Oc2cc(I)c(O)c(I)c2)c(I)c1 | 62 µM (active) | 
24 | Nc1cccc2c(N)cccc12 | 50 µM (active) | 
25 | CC[C@H](c1ccc(O)cc1)[C@@H](CC)c1ccc(O)cc1 | 80.7 µM (active) | 
26 | CCCCCCCCCCCCc1ccccc1S(=O)(=O)O | 66.4 µM (active) | 
27 | CC(C)(C)CC(C)(C)c1ccc(O)c(-n2nc3ccccc3n2)c1 | 50 µM (active) | 
28 | CCc1nn(C2CCCCC2)c2cc(C3(C#N)CCC(C(=O)O)CC3)ccc12 (stereo not given) | 88.2 µM (active) | 
29 | c1ccc2c(c1)Cc1ccccc1-2 |  | inactive
30 | CC(C)(C)c1cc(C(C)(C)C)c(O)c(C(C)(C)C)c1 | 14.1 µM (active) | 
31 | OC1CCC(C2CCCCC2)CC1 (stereo not given) |  | inactive
32 | COC(=O)CCCCC(=O)OC |  | inactive
33 | CCCOC(=O)c1ccc(O)cc1 |  | inactive
34 | CN1CCC[C@H]1c1cccnc1 |  | inactive
35 | C[C@@H]1C[C@H]2[C@@H]3CCC4=CC(=O)C=C[C@]4(C)[C@@]3(F)[C@@H](O)C[C@]2(C)[C@@]1(O)C(=O)COP(=O)(O)O |  | inactive
36 | O=c1c(-c2ccc(O)cc2)coc2cc(O)ccc12 |  | inactive
37 | CC(=O)NC1(c2cccc(F)c2)CCN(CC[C@@]2(c3ccc(Cl)c(Cl)c3)CN(c3ccccc3)C(=O)CO2)CC1 |  | inactive
38 | CCCCC(CC)COC(=O)CCCCC(=O)OCC(CC)CCCC (stereo not given) |  | inactive
39 | CC(C)CCCCCCOC(=O)CCCCC(=O)OCCCCCCC(C)C |  | inactive
40 | OCCC(F)(F)C(F)(F)C(F)(F)C(F)(F)C(F)(F)C(F)(F)C(F)(F)C(F)(F)F |  | inactive
